M1 ag parental: nonselective activator or artifact in parental CHO-K1 cells; activation, % at 3 µM; actives 0.48% (n = 360,000); Fluo-8 calcium fluorescence; scaled to maximal ATP response, vehicle zero; in the data active means activation above about 15%;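 further: untransfected CHO-K1 host cells lacking M1 receptor as counterscreen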
M4 PAM: CHRM4 positive allosteric modulation. CHO-K1 hM4/Gqi5, Fluo-8 calcium fluorescence, ACh EC20; 0% = ACh EC20, 100% = maximal ACh. activation, % at 3 µM. actives 0.4% (n = 360,000);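 active means activation above its plate's cutoff, the mean activation of sample wells plus 3 SD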
Target sequence (P08173 whole entry, looked up): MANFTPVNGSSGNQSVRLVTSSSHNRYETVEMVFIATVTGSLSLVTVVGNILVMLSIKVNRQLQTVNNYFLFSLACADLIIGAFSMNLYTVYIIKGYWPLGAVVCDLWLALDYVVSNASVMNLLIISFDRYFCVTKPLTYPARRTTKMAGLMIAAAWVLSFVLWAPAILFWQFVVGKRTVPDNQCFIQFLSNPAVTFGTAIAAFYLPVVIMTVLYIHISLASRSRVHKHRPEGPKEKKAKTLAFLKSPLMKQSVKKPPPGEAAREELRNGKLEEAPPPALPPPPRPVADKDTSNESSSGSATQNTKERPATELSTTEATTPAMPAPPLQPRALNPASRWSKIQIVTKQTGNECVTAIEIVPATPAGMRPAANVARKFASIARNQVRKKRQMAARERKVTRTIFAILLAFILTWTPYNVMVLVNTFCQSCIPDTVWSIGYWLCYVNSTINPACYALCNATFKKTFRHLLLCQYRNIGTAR
M4 antag: CHRM4 antagonism in calcium assay; P08173; CHO-hM4 cells, ACh EC80, Fluo-8 calcium fluorescence; inhibition, % at 3 µM; actives 0.73% (n = 360,000);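 active means inhibition above its plate's cutoff, the mean inhibition of sample wells plus 3 SD, cut at about 27% in these data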
CHO-K1 Ca antag: nonselective inhibitor or artifact in parental CHO-K1 cells. ATP-induced calcium, Fluo-8 fluorescence. inhibition, % at 3 µM. actives 0.6% (n = 360,000);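 active means inhibition above a per-plate cutoff, the plate's mean sample inhibition plus 3 SD, cut at about 24% in these data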
M4 ag: CHRM4 agonism in calcium assay; CHO-K1 hM4/Gqi5, Fluo-8 calcium fluorescence; vehicle 0%, full acetylcholine response 100%; P08173; AID 624127; actives 0.14% (n = 360,000); activation, % at 3 µM;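 active means activation above the run mean over all test wells plus 3 SD, cut at about 32% in these data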;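 further: peak over basal fluorescence ratio per well then scaled between controls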
CHO-K1 Ca PAM: counter-screen for M1 PAMs: effect in parental CHO-K1 cells. actives 0.02% (n = 360,000). ATP EC20, Fluo-8 calcium fluorescence; 0% at ATP EC20, 100% at ATP max. activation, % at 3 µM;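 active means activation above the run cutoff, the mean activation of all test compounds plus 3 SD, cut at about 40% in these data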;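 further: peak over basal fluorescence ratio in a 140 s read after ATP addition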
Hits are given with their value. This is a sample that favours compounds with a hit; in the whole collection about 2% have one here.

CCn1c(/N=C/c2ccccc2O)nc2ccccc21 was read as M1 ag parental inactive, M4 PAM inactive, M4 antag inactive, CHO-K1 Ca antag inactive, M4 ag inactive and CHO-K1 Ca PAM inactive.
Screening Oc1ccc(Cl)cc1CNc1cnc2ccccc2c1 returned M1 ag parental inactive, M4 PAM inactive, M4 antag inactive, CHO-K1 Ca antag inactive, M4 ag inactive and CHO-K1 Ca PAM inactive.
CC(O)(C#CCN1CCCC1)c1ccccc1 (stereo not drawn) was read as M1 ag parental inactive, M4 PAM inactive, M4 antag inactive, CHO-K1 Ca antag inactive, M4 ag inactive and CHO-K1 Ca PAM inactive.
For COC(=O)c1[nH]c2ccc(C)cc2c1NS(=O)(=O)c1ccc(F)c(C)c1 the results were M1 ag parental inactive, M4 PAM inactive, M4 antag inactive, CHO-K1 Ca antag inactive, M4 ag inactive and CHO-K1 Ca PAM inactive.
For COc1ccccc1-n1c(=O)oc2ccc(Cl)cc2c1=O the results were M1 ag parental 19, M4 PAM inactive, M4 antag inactive, CHO-K1 Ca antag inactive, M4 ag inactive and CHO-K1 Ca PAM inactive.
Screening CCOC(=O)C1CCN(C(=O)CCNS(=O)(=O)c2ccc3c(c2)CCN3C(=O)CC)CC1 returned M1 ag parental inactive, M4 PAM inactive, M4 antag inactive, CHO-K1 Ca antag 58, M4 ag inactive and CHO-K1 Ca PAM inactive.
Cc1ccn2c(NCc3ccccc3)c(-c3cccs3)nc2c1 was read as M1 ag parental inactive, M4 PAM 20, M4 antag inactive, CHO-K1 Ca antag inactive, M4 ag inactive and CHO-K1 Ca PAM inactive.
Screening CN1[C@@H]2CC(OC(=O)[C@H](CO)c3ccccc3)C[C@H]1[C@@H]1O[C@@H]12 (stereo partly drawn) returned M4 PAM inactive, M4 antag 100 and M4 ag inactive.
For Cc1ccc(-c2c3c(=O)n(C)c(=O)n(C)c3cn2Cc2ccccc2)cc1 the results were M1 ag parental inactive, M4 PAM inactive, M4 antag inactive, CHO-K1 Ca antag inactive, M4 ag inactive and CHO-K1 Ca PAM inactive.
For Cc1cccc(/C=N/n2c(C)cc(C)c(C#N)c2=O)c1 the results were M1 ag parental inactive, M4 PAM 41.3, M4 antag inactive, CHO-K1 Ca antag inactive, M4 ag inactive and CHO-K1 Ca PAM inactive.
Screening COc1cc(CO)ccc1OCC(=O)Nc1ccc(Br)cc1 returned M1 ag parental inactive, M4 PAM inactive, M4 antag inactive, CHO-K1 Ca antag inactive, M4 ag inactive and CHO-K1 Ca PAM inactive.
For COc1ccc(NS(=O)(=O)c2ccc(OCC(=O)N3CCCC3)cc2)cc1 the results were M1 ag parental 17, M4 PAM inactive, M4 antag inactive, CHO-K1 Ca antag inactive, M4 ag inactive and CHO-K1 Ca PAM inactive.
Screening COc1ccc(OCCCC(=O)ON=C(N)c2ccccc2C)cc1 returned M1 ag parental inactive, M4 PAM inactive, M4 antag inactive, CHO-K1 Ca antag inactive, M4 ag inactive and CHO-K1 Ca PAM inactive.
For CC(=O)C1=C(O)C(=O)N(c2ccc(Br)cc2)C1c1cccc(F)c1 (stereo not drawn) the results were M1 ag parental inactive, M4 PAM inactive, M4 antag inactive, CHO-K1 Ca antag inactive, M4 ag inactive and CHO-K1 Ca PAM inactive.
Screening Cc1nn(C(C)C(=O)NCc2ccco2)c(C)c1[N+](=O)[O-] (stereo not drawn) returned M1 ag parental 19.2, M4 PAM inactive, M4 antag inactive, CHO-K1 Ca antag inactive, M4 ag inactive and CHO-K1 Ca PAM inactive.
Screening COc1ccc(OC)c(NC(=O)C2(C)CCN2Cc2cccc(OC)c2OC)c1 (stereo not drawn) returned M1 ag parental inactive, M4 PAM inactive, M4 antag inactive, CHO-K1 Ca antag inactive, M4 ag inactive and CHO-K1 Ca PAM inactive.
`O=C1C2CCCN2C(c2ccc(F)cc2)N1c1nccs1` (stereo not drawn) gave M1 ag parental inactive, M4 PAM inactive, M4 antag inactive, CHO-K1 Ca antag inactive, M4 ag inactive and CHO-K1 Ca PAM inactive.
For CCOC(=O)c1c(NC(=O)CSc2nnc(-c3ccccc3)o2)sc(C(C)=O)c1C the results were M1 ag parental inactive, M4 PAM 15.3, M4 antag inactive, CHO-K1 Ca antag inactive, M4 ag inactive and CHO-K1 Ca PAM inactive.
Screening Cn1nc([N+](=O)[O-])nc1Oc1ccc(C(C)(C)C)cc1 returned M1 ag parental inactive, M4 PAM inactive, M4 antag inactive, CHO-K1 Ca antag inactive, M4 ag inactive and CHO-K1 Ca PAM inactive.
`O=C(O)c1cccc(Nc2nc3ccccc3nc2NS(=O)(=O)c2cccs2)c1` gave M1 ag parental inactive, M4 PAM 18, M4 antag inactive, CHO-K1 Ca antag inactive, M4 ag inactive and CHO-K1 Ca PAM inactive.
Screening Cc1ccsc1/C=C1\CCC(C2CCCC2)C1=O (stereo not drawn) returned M1 ag parental inactive, M4 PAM inactive, M4 antag inactive, CHO-K1 Ca antag inactive, M4 ag inactive and CHO-K1 Ca PAM inactive.
Cc1ccc(S(=O)(=O)N2CCOCC2)cc1NC(=O)COc1ccc(C(=O)c2ccccc2)cc1 was read as M1 ag parental 16.3, M4 PAM inactive, M4 antag inactive, CHO-K1 Ca antag inactive, M4 ag inactive and CHO-K1 Ca PAM inactive.
O=C(NCCc1ccccc1)C(=O)c1cn(CC(=O)N2CCCC2)c2ccccc12 was read as M1 ag parental inactive, M4 PAM inactive, M4 antag inactive, CHO-K1 Ca antag 23.8, M4 ag inactive and CHO-K1 Ca PAM inactive.
`O=C1c2ccccc2C(Nc2ccc3c(c2)OCO3)N1Cc1ccc2c(c1)OCO2` (stereo not drawn) gave M1 ag parental inactive, M4 PAM inactive, M4 antag inactive, CHO-K1 Ca antag inactive, M4 ag inactive and CHO-K1 Ca PAM inactive.
For COc1ccc(CCNC(=S)N2CCC(C(N)=O)CC2)cc1 the results were M1 ag parental inactive, M4 PAM inactive, M4 antag inactive, CHO-K1 Ca antag inactive, M4 ag inactive and CHO-K1 Ca PAM inactive.
For O=C(Oc1c(Cl)cc(Cl)c2cccnc12)c1cccs1 the results were M1 ag parental inactive, M4 PAM inactive, M4 antag inactive, CHO-K1 Ca antag inactive, M4 ag inactive and CHO-K1 Ca PAM inactive.
CC(C)(C)c1ccc(-c2cn(-c3ccc(Br)cc3)c3[n+]2CCCS3)cc1 was read as M1 ag parental inactive, M4 PAM inactive, M4 antag 50, CHO-K1 Ca antag inactive, M4 ag inactive and CHO-K1 Ca PAM inactive.
Screening COc1ccc(NC2=NCC(Cc3ccc(Br)cc3)S2)cc1 (stereo not drawn) returned M1 ag parental inactive, M4 PAM inactive, M4 antag 29.3, CHO-K1 Ca antag inactive, M4 ag inactive and CHO-K1 Ca PAM inactive.
COc1ccc(CCn2cc(C#N)c(=O)[nH]c2=O)cc1OC was read as M1 ag parental inactive, M4 PAM inactive, M4 antag inactive, CHO-K1 Ca antag inactive, M4 ag inactive and CHO-K1 Ca PAM inactive.
For CCN(CC)C(=O)C1CCN(Cc2ccc(Br)cc2)CC1 the results were M1 ag parental inactive, M4 PAM inactive, M4 antag 32, CHO-K1 Ca antag inactive, M4 ag inactive and CHO-K1 Ca PAM inactive.

Assay outcomes from PubChem.
